VP16 counter: inhibits Gal4-VP16 luciferase reporter, ROR gamma counter-screen. AID 2546. hit rate 3.5% among 310,000. Drosophila S2 Gal4-VP16 UAS-luciferase, luminescence, 20 h. Potency, µM (titrated, usually from 53.6 µM), for the others: top-dose activity, negative = inhibition, hits mostly inhibitors;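 also: Gal4-VP16 expression switched on by copper sulfate through the metallothionein promoter; potency is read from the fitted curve at half-maximal effect; % is scaled to controls: 0 for no effect and ±100 for the full control effect; nearly all actives have a fitted effect of over 50% in size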
BCR signal inh: chronic active BCR signaling inhibition; ABC-DLBCL IkBa-CBG/CBR reporter, luminescence ratio, 4 h; Potency, µM (highest dose often 46.1 µM), for inactives: at the top dose activity change, negative = inhibition, most hits filed as inhibitors; hit rate 0.05% among 340,000; AID 493014; active = well fitted inhibition curve with a large enough effect in the signal ratio, with a control signal flat, not every such curve was filed as active; inconclusive = small, poorly fitted or top-dose-only effect, or effect the other way, or a change in a side signal; the % refers to the signal ratio;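 also: potency is read from the fitted curve at half-maximal effect; plate controls were basal doxycycline-induced cells for no effect and cells given 10 µM MG132 for full effect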
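TMD8 human ABC-DLBCL cells with doxycycline-inducible IκBα–green luciferase fusion and unfused red luciferase, in 0.5% FBS medium; compounds up to 46 uM, 4 h at 37C. Green/red luminescence ratio, filter-overlap corrected, fitted to concentration-response curves.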
Giardia killer: kills Giardia lamblia. hit rate 0.15% among 340,000. activity change, % at 7.66 µM, hits read low. Giardia lamblia trophozoite viability; in the data active = activity change below about -80%; inconclusive = between about -30% and that limit;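 also: parasites exposed to compound for two days anaerobically before the ATP read; % is scaled to controls: 0 for no effect and ±100 for the full control effect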
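Each well holds 100 Giardia trophozoites and compound. After two days (48 hrs) at 37 deg C in anaerobic conditions, ATP is quantified by luminescence.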
SW480 rerep: inducers of DNA re-replication in SW480 colon cancer cells; AID 624297; hit rate 1.8% among 340,000; SW480 DNA re-replication, Hoechst DNA content imaging, 48 h; Potency, µM (titrated, usually from 46.1 µM), without a hit: top-dose re-replication activation, hits mostly activators; also: potency is read from the fitted curve at half-maximal effect; % of control where 0% means no effect; nearly all actives have a fitted effect of over 55% in size
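Cells (250 per well) received 23 nL compound or DMSO by pin tool and were kept 48 hr at 37 C, 5% CO2. Nuclei were then stained with Hoechst for 40 min and scanned for DNA content.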
RORg inh: blocks mouse ROR gamma transcriptional activity; Potency, µM (series often up to 53.6 µM), for inactives: at the top dose activity change, negative = inhibition, most hits filed as inhibitors; hit rate 5.4% among 310,000; Drosophila S2 Gal4-RORgamma UAS-luciferase reporter, 20 h; P51450; AID 2551; also: potency is read from the fitted curve at half-maximal effect; % is scaled to controls: 0 for no effect and ±100 for the full control effect; nearly all actives have a fitted effect of over 60% in size
Target sequence (P51450 whole entry, looked up, the tested form may be a part): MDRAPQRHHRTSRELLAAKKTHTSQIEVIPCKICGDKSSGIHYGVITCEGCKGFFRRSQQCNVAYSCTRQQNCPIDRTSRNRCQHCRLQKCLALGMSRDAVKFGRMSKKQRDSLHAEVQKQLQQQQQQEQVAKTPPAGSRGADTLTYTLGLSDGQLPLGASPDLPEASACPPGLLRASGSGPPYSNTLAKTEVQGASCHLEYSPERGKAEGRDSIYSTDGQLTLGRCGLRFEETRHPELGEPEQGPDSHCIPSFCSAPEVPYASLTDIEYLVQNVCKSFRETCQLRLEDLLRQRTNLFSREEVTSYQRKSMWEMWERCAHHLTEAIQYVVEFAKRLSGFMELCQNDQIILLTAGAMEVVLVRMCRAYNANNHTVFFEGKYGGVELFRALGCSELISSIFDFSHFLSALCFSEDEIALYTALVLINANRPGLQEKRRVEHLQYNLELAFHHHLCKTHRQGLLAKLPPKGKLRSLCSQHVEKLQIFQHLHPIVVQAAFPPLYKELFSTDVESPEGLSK
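Luminescence from a UAS-regulated Photinus luciferase reporter in stably transfected Drosophila Schneider cells is measured; decreased signal marks ROR gamma inhibition. Fusion expression is induced by 700 uM copper sulfate for 20 hr.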
MCF10A rerep: DNA re-replication induction in MCF 10a cells; MCF 10A DNA re-replication, Hoechst nuclear intensity, 48 h; Potency, µM (titrated, usually from 46.1 µM), without a hit: at the highest dose activity, positive = re-replication, hits mostly activators; hit rate 2.9% among 350,000; AID 624296; also: potency is read from the fitted curve at half-maximal effect; % of control where 0% means no effect; nearly all actives have a fitted effect of over 50% in size
* marks the source's active call; other numbers are inactive results; ? = inconclusive; . = no result given; ! = not active in a repeat; [ ] = dose if it differs, or a comment. An excerpt weighted towards active compounds, which were near 8.3% of everything screened. Unless noted, calls follow the shape of the dose curve; as a rule, active = well fitted curve in the direction sought with a large enough effect; inconclusive = small, poorly fitted or top-dose-only effect, or another doubt; inactive = no such curve, though single readings can be large; an effect the other way counts as inactive or inconclusive.

SMILES	VP16 counter	BCR signal inh	Giardia killer	SW480 rerep	RORg inh	MCF10A rerep
C/C=C(\C)C(=O)N[C@@H](c1ccccc1)[C@@H](O)C(=O)O[C@H]1C[C@@]2(O)[C@@H](OC(=O)c3ccccc3)C3[C@](C)(C(=O)[C@H](O)C(=C1C)C2(C)C)[C@@H](O)C[C@H]1OC[C@@]31OC(C)=O (stereo not given in full)	-26%	-3%	0	8.2µM*	?	?
O=C(Nc1cc(C(F)(F)F)ccc1O)Nc1cc(C(F)(F)F)ccc1O	?	.	.	.	-29%	.
C=CCn1c(O)c(C(C)=Nc2ccc(N(CC)CC)cc2)c(=O)[nH]c1=O	-3%	-17%	-2	15µM*	-3%	?
COP(=O)(OC)c1nc(-c2cccc3ccccc23)oc1N1CCCCC1	-9%	-14%	2	?	-12%	21µM*
Nc1cc(Cl)c2nonc2c1[N+](=O)[O-]	2.8µM*	?	-23	?	2µM*	3.3µM*
O=C(NN=Cc1ccc(N(CCCl)CCCl)cc1Cl)c1cccnc1	.	.	1	?	.	18%
Cc1ccc(-c2c[n+](CC(=O)c3ccc(Br)cc3)c3n2CCCCC3)cc1	?	?	-20	0%	-7%	-2%
O=C(c1ccc(CNS(=O)(=O)c2ccc(Br)cc2)cc1)N1CCC2(CC1)OCCO2	-6%	0%	-11	0.58µM*!	30%	?
C=Cn1ccnc1P(O)(=S)c1nc(C)c(CCOC(C)=O)s1 (stereo not given)	?	2%	4	0%	11µM*	-2%
Cc1ccc(S(=O)(=O)Nc2ccc3ncccc3c2[N+](=O)[O-])cc1	.	.	-22	?	.	?
c1ccc(NNc2ccccc2)cc1	-1%	.	.	.	-6%	.
Cc1ccc(S(=O)(=O)c2ncccc2[N+](=O)[O-])cc1	5.6µM*	?	?	12µM*	5.6µM*	5.8µM*
O=C(N/N=C/c1cccnc1)c1ccc(NC(=O)C(c2ccccc2)c2ccccc2)cc1	6.3µM*	-4%	3	-4%	-44%	13%
Cc1ccc(-c2n[nH]c(=S)n2-c2ccccc2)cc1	?	17%	-11	-2%	?	0%
CCCCOP(=O)(c1ccc(N(C)C)cc1)C(Nc1ccccc1)c1ccccc1 (stereo not given)	-11%	?	14	?	?	21µM*
c1cnc(N2CCC3(CCNCC3)CC2)nc1	-4%	.	.	.	-18%	.
Cn1c(=O)oc2cc(S(=O)(=O)N3CCCc4ccccc43)ccc21	-2%	6%	4	?	1%	2.6µM*
CC(O)C1C=CC=CC(=O)OC2CC3OC4C5OC5(C)CCC4(COC(=O)C4OC4(C)C(O)CO1)C2(C)C31CO1 (stereo not given)	.	.	-13	0.46µM*	.	0.15µM*
CCCC12CN3CCN(CC(C3)/C1=N\NC(=O)c1ccncc1)C2	9%	-13%	4	5.8µM*	-12%	-4%
C=CC(=O)OCC(C)C	-15%	.	.	.	-5%	.
CC(C)Oc1ccc(CNC(=O)Oc2ccccc2)cc1	30%	1%	22	?	30%	12µM*
COC(=O)C(O)(c1ccc(NC(=S)NC(=O)c2ccc(Cl)cc2Cl)cc1)C(F)(F)F (stereo not given)	?	?	0	40%	5µM*	?
C=CCn1c(=O)c(C=Nc2cccc([N+](=O)[O-])c2)c(O)n(CCCC)c1=O	8%	19%	0	-8%	22%	10%
Cc1cccc2c1=NC(=O)/C(=C/c1c(O)[nH]c(=O)[nH]c1=O)C=2	-9%	-6%	-1	1%	14%	5%
CCCC[C@@H](C)[C@@H](OC(=O)C[C@@H](CC(=O)O)C(=O)O)[C@H](C[C@@H](C)CCCCCC[C@@H](O)C[C@H](O)[C@H](C)N)OC(=O)C[C@@H](CC(=O)O)C(=O)O	-9%	.	.	.	0%	.
SMILES	VP16 counter	BCR signal inh	Giardia killer	SW480 rerep	RORg inh	MCF10A rerep
CC(=O)OC1CC(OC2C(O)CC(OC3C(O)CC(OC4CCC5(C)C(CCC6C5CCC5(C)C(C7=CC(=O)OC7)CCC65O)C4)OC3C)OC2C)OC(C)C1OC1OC(CO)C(O)C(O)C1O (stereo not given)	.	.	-6	0.92µM*	.	15%
CCCC[C@H]1C(=O)O[C@H](C)[C@H](NC(=O)c2cccc(NC=O)c2OC)C(=O)O[C@@H](C)[C@@H]1OC(=O)CC(C)C	1.8µM*	.	.	.	1.8µM*	.
CCCCCCC1CC(C)(C(=O)CNc2nncs2)OC1=O (stereo not given)	-12%	-15%	-22	-2%	?	-1%
CCCCCC1C(=O)O[C@H](C)[C@@H](NC(=O)c2cccc(NC=O)c2O)C(=O)OC(C)C1OC(=O)CC(C)C (stereo not given in full)	11µM*	.	.	.	0.005µM*	.
c1cc2c(cc1[C@H]1OC[C@@H]3[C@H]1CO[C@H]3c1ccc3c(c1)OCO3)OCO2	-22%	.	.	.	40%	.
CN(CC=CCN(C)P(=S)(N1CC1)N1CC1)P(=S)(N1CC1)N1CC1	.	.	19	?	.	13µM*
O=C(NCc1ccc(C(=O)N2CCC3(CC2)OCCO3)cc1)c1ccc2c(c1)OCO2	-9%	-6%	-26	0%	10%	-15%
C[C@H]1CC[C@]2(OC1)O[C@@H]1C[C@@H]3[C@@H]4CC[C@H]5C[C@@H](O)CC[C@]5(C)[C@@H]4CC(=O)[C@@]3(C)[C@H]1[C@@H]2C	?	.	.	0%[20.6 µM]	1%[16.9 µM]	6%[20.6 µM]
CCCOP(=O)(OCCC)c1nc(-c2ccccc2)oc1NCc1ccccc1	-12%	?	-30	15µM*	?	?
Cc1ccc(S(=O)(=O)N(C)/N=C/c2ccc(N(C)C)cc2)cc1	0%	?	4	7%	5%	3%
C=Cn1ccnc1P(=S)(c1c(C)nn(-c2ccccc2)c1C)c1nccn1C=C	-9%	?	11	11%	2%	4%
CCN(CC)c1ccc(N=Cc2c(O)n(-c3ccccc3)c(=O)[nH]c2=O)cc1	-14%	0%	4	7%	-6%	-1%
C[CH2][Hg][S]c1ccccc1C(=O)O	0.63µM*	.	?	6µM*	1.1µM*	0.92µM*
CCOc1cccc2cc(C(=O)NCCC3=CCCCC3)c(=O)oc12	13%	?	-3	-5%	36%	-3%
O=C(Nc1ccccc1C(=O)O)c1cccc(N2C(=O)c3ccccc3C2=O)c1	1%	?	1	?	1%	-42%

Source: PubChem BioAssay
